Hits are enriched below; roughly 2.2% of the tested compounds scored in any of these assays.
HTR5A inv ag: counter-screen for OPRM1-OPRD1 inverse agonists: human HTR5A inverse agonism; P47898; HTR5A cell line, luminescence; inhibition, % at 9.3 µM; actives 0.083% (n = 340,000); AID 504634; in the data active means inhibition mostly above about 23%, no sharp cut-off; inactive means mostly below about 18%;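 further: 0% = cells with DMSO and 100% = no-cell wells with DMSO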
Target sequence (P47898 whole entry, looked up): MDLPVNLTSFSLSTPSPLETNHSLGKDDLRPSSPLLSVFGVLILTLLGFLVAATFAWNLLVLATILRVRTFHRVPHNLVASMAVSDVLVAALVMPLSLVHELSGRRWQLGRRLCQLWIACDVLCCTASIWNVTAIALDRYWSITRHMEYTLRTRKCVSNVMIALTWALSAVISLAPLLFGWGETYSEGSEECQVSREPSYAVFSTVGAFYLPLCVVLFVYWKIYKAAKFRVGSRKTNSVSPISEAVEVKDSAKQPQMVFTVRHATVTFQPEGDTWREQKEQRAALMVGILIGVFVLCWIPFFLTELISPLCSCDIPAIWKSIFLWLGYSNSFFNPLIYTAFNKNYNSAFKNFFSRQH
MOR-DOR inv ag: inverse agonists of human mu-delta opioid receptor heterodimerization; actives 0.21% (n = 340,000); P35372+P41143; inhibition, % at 9.3 µM; cell-based MOR-DOR heterodimer luminescence, inverse agonism; AID 504357; in the data active means inhibition above about 22%, passing the limit was not always enough;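 further: 0% = cells with DMSO and 100% = wells without cells with DMSO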
MOR-DOR ag: OPRM1-OPRD1 heterodimerization agonism | P35372+P41143 | cells, luminescence | activation, % at 9.3 µM | actives 0.3% (n = 340,000) | AID 504326; in the data active means activation above about 18%;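 further: 0% = vehicle-treated cells and 100% = reference agonist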
HTR5A ag: HTR5A agonism, opioid heterodimer counter-screen; P47898; HTR5A agonist assay, luminescence, cell-based; activation, % at 9.3 µM; actives 0.61% (n = 340,000); in the data active means activation mostly above about 9.5%, no sharp cut-off; inactive means mostly below about 7.6%;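 further: 0% = cells with vehicle only and 100% = reference agonist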
m5-HT2A agonist: agonists of mouse serotonin 5-HT2A receptor (HTR2A) | P35363 | CHO-K1 mHTR2A beta-arrestin complementation, luminescence; percent of 30 µM serotonin response | activation, % at 7.6 µM | actives 0.66% (n = 360,000);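 active means activation above a run cutoff, the mean activation of all tested compounds plus 3 SD, cut at about 14% in these data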;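 further: 0% = plate median of compound wells and 100% = 30 µM serotonin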
HGIII-sPLA2 inh: Inhibits HGIII-sPLA2 liposome hydrolysis, primary screen; QFRET BODIPY PC-A2 liposome hydrolysis, fluorescence; inhibition, % at 12.2 µM; actives 0.56% (n = 370,000); Q9NZ20;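 active means inhibition above mean plus 3 SD of compounds lying within the high and low control bounds, cut at about 19% in these data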;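 further: 0% = median of test compound wells and 100% = no enzyme DMSO wells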
hGIII sPLA2 conf: human GIII-sPLA2 inhibition, confirmation | inhibition, % at 12.2 µM | recombinant hGIII-sPLA2, BODIPY PC-A2 QFRET fluorescence | actives 34% (n = 2,000) | shares compounds with HGIII-sPLA2 inh;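 active means mean inhibition across triplicates above the hit cutoff set in the earlier primary screen, cut at about 19% in these data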;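 further: 0% = enzyme with DMSO and 100% = DMSO wells lacking enzyme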
535nm interf: 535nm fluorescence interference, HGIII-sPLA2 counter-screen; AID 743282; actives 8.5% (n = 2,000); BODIPY FL product fluorescence interference, QFRET; inhibition, % at 12.2 µM; shares compounds with HGIII-sPLA2 inh;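 active means average inhibition above the solvent-only control mean plus 3 SD, cut at about 6% in these data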;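 further: 0% = DMSO with substrate plus product and 100% = DMSO with substrate alone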
BODIPY interf DR: interferes with 535nm fluorescence in dose response counter-screen | shares compounds with HGIII-sPLA2 inh | BODIPY FL product fluorescence interference, cell-free | IC50, µM | 240 tested, under 10 active;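 active means IC50 at or below 10 µM; inactive means IC50 above 10 µM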
Numbers without * were called inactive; / = no result shown.

SMILES	HTR5A inv ag	MOR-DOR inv ag	MOR-DOR ag	HTR5A ag	m5-HT2A agonist	HGIII-sPLA2 inh	hGIII sPLA2 conf	535nm interf	others
CNC(=S)NNC(=O)c1c(C)nc2cc(C)ccn12	-35.5	12.2	-2.3	-2.5	1.8	19.2*	3.6	-7.2
N#C/C(=N\Nc1ccccc1)C(N)=S	-10.4	14.1	-2.8	-6.1	7.7	19.4*	33.4*	-3.3
CC(=O)Nc1ccc(-c2ccnc3c2CC(C)(C(=O)NC(C)C)O3)cc1 (stereo not given)	/	/	/	/	-0.4	20.7*	1.7	-9.4
Cc1ccccc1C1CCC2(CC1)CCN(CC[C@@H](O)c1ccccc1)C2=O (stereo not given in full)	/	/	/	/	/	-9.5	/	/
CC(C)(C)OC(=O)NCCCC[C@H](NC(=O)c1[nH]cnc1C(=O)Nc1ccc(CNC(=O)OC(C)(C)C)cc1)C(=O)OC(C)(C)C	/	/	/	/	/	-13.8	/	/
CN(C)c1nc(-c2ccccn2)nnc1-c1ccccc1	-6.8	8.3	-1.7	-1.6	-3.2	3.1	/	/
COc1ccc(CN2C[C@@H](CO)O[C@@H](n3cnc4c(N5CCOCC5)ncnc43)C2)cc1	/	/	/	/	-3.5	20.0*	-3.5	-18.6
Cc1cc(NS(=O)(=O)c2ccc(NC(=O)Cc3ccccc3)cc2)no1	/	/	/	/	/	-4.7	/	/
O=C(Nc1nnc(-c2ccccc2)o1)c1ccc(Cl)cc1	-5.0	2.6	-0.5	0.4	5.8	15.1	/	/
O=C(Cc1c[nH]c2ccccc12)Nc1ccc(Nc2cccnc2)c(-c2ccc(OC(F)(F)F)cc2)c1	/	/	/	/	/	-30.7	/	/
C[C@@H]1COc2cc(N3CCSCC3)ccc2S(=O)(=O)N1C	/	/	/	/	/	0.2	/	/
CN(C)c1ccc(NC(=O)Cn2cc3c(n2)CCCC3)cc1	3.8	-5.2	1.0	-1.4	3.2	21.4*	16.7	-3.4
Cc1ccc(-n2[nH]c(C)c(C=Nc3ccc4[nH]c(=O)[nH]c4c3)c2=O)cc1	-3.5	-33.8	5.6	1.3	1.5	-1.5	/	/
Cc1cc(=O)oc(C)c1C(=O)N1CCN(Cc2ccc3c(c2)OCO3)CC1	-10.4	13.2	-2.4	0.9	2.6	7.9	/	/
CC12CCC(C(=O)NCCCN3CCOCC3)(C(Br)C1=O)C2(C)C (stereo not given)	22.2	11.7	-2.3	2.5	-0.8	20.9*	1.1	-0.9
COC(=O)c1ccc(C(=O)Nc2ccc3c(c2)C(=O)NC3=O)cc1	5.8	-4.3	0.9	-1.6	3.2	22.5*	0.1	6.8*
CCCCCCc1ccc(NC(=O)[C@@H]2CC=C[C@@H]3CCN(Cc4ccccc4)C(=O)[C@@H]32)cc1	/	/	/	/	/	0.9	/	/
O=c1c2c3c(sc2nc(NCCO)n1CCc1ccccc1)CCCCC3	12.9	-4.1	0.8	-5.0	-1.4	8.9	/	/
Cc1ccccc1-n1nc(C(=O)c2cccs2)cc(-c2nc3ccccc3[nH]2)c1=N	21.3	-7.1	1.2	-8.1	1.9	23.2*	18.6	7.4*
CN(C)c1ccc(C(=O)NC2CCCCN(Cc3cccc(Cl)c3)C2=O)cc1 (stereo not given)	/	/	/	/	/	-9.1	/	/
COc1ccc(S(=O)(=O)NC2CC2)cc1Br	-3.7	4.5	-0.9	1.0	-0.5	0.7	/	/
O=S(=O)(c1ccccc1F)n1c(CN2CCOCC2)nc2ccccc21	/	/	/	/	/	-3.6	/	/
OC[C@@H](O)[C@H](O)C(/C=N/Nc1ccccc1)=N\Nc1ccccc1	-3.4	20.4	-4.2	-4.2	-2.4	20.0*	23.0*	3.1
COC(=O)C1=C(C)N(C)C(=NCc2ccc(OC)cc2)NC1c1cccc(C(F)(F)F)c1 (stereo not given)	/	/	/	/	/	-7.5	/	/
COc1cc(C(=O)NC(=S)NNC(=O)c2cnccn2)cc(OC)c1OC	7.5	11.8	-2.2	10.2	4.4	21.2*	9.6	-6.0
SMILES	HTR5A inv ag	MOR-DOR inv ag	MOR-DOR ag	HTR5A ag	m5-HT2A agonist	HGIII-sPLA2 inh	hGIII sPLA2 conf	535nm interf	others
COc1ccc(-c2cc(C(F)(F)F)nc(SCC(=O)NCc3cnn(C)c3C)n2)cc1OC	5.5	11.8	-2.3	3.0	2.1	23.9*	-0.3	-14.2
CCCCNC(=O)O[C@H]1CC[C@@]23CCCN2C(=O)CCC[C@H]3C1	/	/	/	/	/	12.8	/	/
COc1cccc(N(C(=O)c2cnccn2)C(C(=O)NC2CCCCC2)c2ccc(Cl)cc2)c1 (stereo not given)	-18.9	1.1	-0.2	-0.1	0.2	-5.8	/	/
NC(=S)N/N=C/c1c(O)ccc2ccccc12	4.4	7.7	-1.5	-1.8	-5.1	35.1*	21.1*	-0.5
CC(=O)NC(c1ccc(Cl)cc1Cl)c1ccc2cccnc2c1O (stereo not given)	5.5	2.5	-0.5	-1.5	-4.2	19.4*	23.0*	-8.8
COc1cc(OC)cc(-c2nn[nH]n2)c1	2.3	19.0	-3.8	-2.2	4.0	20.1*	-2.3	-0.4
COc1ccc2oc(-c3ccccc3)cc(=O)c2c1	/	/	/	/	-3.4	-6.5	/	/
CCOC(=O)c1cnc(-n2[nH]c(C)c(Cc3ccccc3)c2=O)[nH]c1=O	6.1	22.2	-3.9	-2.2	0.8	23.1*	19.8*	-4.9
S=c1[nH]c(-c2ccccc2)cn1/N=C/c1cccs1	-3.6	-21.4	3.9	1.3	1.8	24.3*	37.5*	11.6*
COc1ccc2nc(NC(=O)CCN3C(=S)NC(C)(C)CC3C)sc2c1 (stereo not given)	-15.6	17.8	-3.4	-3.1	1.4	25.6*	23.7*	-10.8
OC[C@@H]1CN(Cc2ccncc2)C[C@H](n2cnc3c(NC4CCCC4)ncnc32)O1	/	/	/	/	9.2	21.2*	-0.4	-9.8
Cc1cc(-c2n[nH]c(=S)n2N=Cc2c3ccccc3cc3ccccc23)n[nH]1	/	/	/	/	/	11.1	/	/
C=CCNc1cc(=O)n(Cc2ccccc2)c(=O)[nH]1	-4.0	6.7	-1.3	1.1	3.8	19.3*	-1.7	-3.4
CCOc1ccccc1NC(=O)C(OC(=O)c1ccccc1O)c1ccccc1 (stereo not given)	10.3	-2.3	0.4	-3.8	1.6	22.4*	-18.1	-11.2
COc1cc(NC(=S)N2CCN(c3ccccn3)CC2)c(OC)cc1Cl	-22.6	-5.3	1.1	6.7	7.1	22.5*	15.6	-5.6
COc1cccc(-c2csc(NNC(=O)c3cccs3)n2)c1	/	/	/	/	-3.2	22.6*	44.7*	7.3*
COc1cc(/C=N/N=C(\N)c2nonc2N)ccc1O	-18.7	17.7	-3.5	1.6	-4.1	24.9*	0.6	-7.0

Screens from PubChem BioAssay.
